Assay results from PubChem BioAssay (Tox21).
Inconclusive results are not listed. The source made the active and inactive calls. Unless noted, calls come from the whole dose curve; as a rule, active = well fitted curve in the direction sought with a large enough effect in the repeat runs; inconclusive = weak or mixed curves; inactive = no such curve, though single readings can be large; an effect the other way counts as inactive or inconclusive.

Columns and labels:
[1] = molecular target: Thyrotropin-releasing hormone receptor (Homo sapiens) (UniProt P34981); assay: qHTS assay to identify small molecule agonists of the thyrotropin-releasing hormone receptor (TRHR) signaling pathway (AID 1346891; calls by dose curve;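 note: HEK293 cells expressing TRHR with calcium dye readout; series mostly up to about 58 µM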)
How it was run: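 Overnight-plated (18 h, 37 °C, 5% CO2) TRHR-Hek293 cells; 2 h calcium dye at 37 °C; compound in DMSO; 3-min kinetic fluorescence read.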

[2] = Human pregnane X receptor (PXR) small molecule agonists, qHTS cell viability counter screen (AID 1346977); note: nearly all actives have a fitted effect of over 50% in size
How it was run: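 After a 5hr pre-incubation, PXR-Luc HepG2 cells received compounds plus positive control in DMSO and were kept 24hr at 37C. Cell viability was quantified by fluorescence from CellTiter-Fluor added for the final hour.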

[3] = Caspase-3/7 induction in HepG2 cells by small molecules, qHTS assay (AID 1346978); note: nearly all actives have a fitted effect of over 15% in size
How it was run: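 Caspase-3/7 induction was measured by Caspase-Glo 3/7 luminescence (30 min, room temperature) after a 17 hr compound exposure of wild-type HepG2 cells seeded at 2,000 per well and pre-incubated 5 hr.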

[4] = Caspase-3/7 induction in CHO-K1 cells by small molecules, qHTS cell viability counter screen (AID 1346979); note: nearly all actives have a fitted effect of over 35% in size
How it was run: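 Multiplexed with Caspase-Glo 3/7 in CHO-K1 cells, this counter screen added CellTiter-Fluor after 16hr of compound exposure and recorded fluorescence 1hr later.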

[5] = Caspase-3/7 induction in CHO-K1 cells by small molecules, qHTS assay (AID 1346980); note: nearly all actives have a fitted effect of over 15% in size
How it was run: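 Luminescent Caspase-Glo 3/7 read (30min, room temperature) quantified apoptosis induction. Cells were wild-type CHO-K1, treated with compound for 17hr at 37 C and 5% CO2.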

[6] = Caspase-3/7 induction in HepG2 cells by small molecules, qHTS cell viability counter screen (AID 1346981); note: series mostly up to about 92 µM; nearly all actives have a fitted effect of over 30% in size
How it was run: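 The parent HepG2 line is plated at 2,000 cells per well and rested 5 hr before compound pinning from DMSO stocks. Following a 16-hr treatment at 37 C, a fluorogenic live-cell substrate (CellTiter-Fluor) reports viability after 1 hr.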

[7] = molecular target: Nuclear receptor subfamily 1 group I member 2 (Homo sapiens) (UniProt O75469); assay: Human pregnane X receptor (PXR) small molecule agonists, qHTS assay (AID 1346982); note: nearly all actives have a fitted effect of over 35% in size
How it was run: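 After plating in 5% charcoal-stripped FBS and a 5 hr rest, PXR-Luc HepG2 cells received compounds in DMSO. Following 24 hr at 37 C, ONE-Glo was added and light output read.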

[8] = molecular target: Nuclear receptor subfamily 1 group I member 2 (Rattus norvegicus) (UniProt Q9R1A7); assay: Rat pregnane X receptor (rPXR) activation by small molecules, qHTS assay (AID 1346983); details: rPXR luciferase reporter cells, One-Glo luminescence, 24 h; active compounds read high; note: nearly all actives have a fitted effect of over 20% in size
How it was run: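 Luminescent readout (One-Glo luciferase, 30 min room temperature) followed 24 hr compound treatment at 37 C of rPXR cells plated 2,000 per well and preincubated 5hr; qHTS format with compounds delivered in DMSO.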

[9] = molecular target: Nuclear receptor subfamily 1 group I member 2 (Homo sapiens) (UniProt O75469); assay: CYP3A4 induction through human pregnane X receptor (PXR) by small molecules, qHTS assay (AID 1346984); note: nearly all actives have a fitted effect of over 40% in size
How it was run: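 Human PXR activation is tracked via CYP3A4 promoter-luciferase in DPX-2 (HepG2) cells. Compounds treat cells for 24hr at 37C, and luminescence is read after One-Glo.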

[10] = molecular target: Nuclear receptor subfamily 1 group I member 2 (Homo sapiens) (UniProt O75469); assay: Human pregnane X receptor (PXR) activation by small molecules, qHTS assay (AID 1346985); note: nearly all actives have a fitted effect of over 40% in size
How it was run: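 DPX-2 cells (HepG2 co-transfected with a PXR response element and a CYP3A4-promoter luciferase construct) were seeded at 2,000 per well, rested 5 hr at 37C, then exposed to DMSO-dissolved compounds for 24 hr. Activation was read as luciferase luminescence.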

[11] = molecular target: Cytochrome P450 2D6 (Homo sapiens) (UniProt P10635); assay: Cytochrome P450 Family 2 Subfamily D Member 6 (CYP2D6) small molecule antagonists: luciferase reporter qHTS assay (AID 1671196); note: series mostly up to about 120 µM; nearly all actives have a fitted effect of over 50% in size
How it was run: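 Quantitative HTS of Tox21 chemicals against CYP2D6 using a luminescent proluciferin substrate. After NADPH addition, 1 h room-temperature reaction; luminescence recorded 20 min post detection reagent.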

[12] = molecular target: Cytochrome P450 2C19 (Homo sapiens) (UniProt P33261); assay: Cytochrome P450 Family 2 Subfamily C Member 19 (CYP2C19) small molecule antagonists: luciferase reporter qHTS assay (AID 1671197); note: series mostly up to about 120 µM; nearly all actives have a fitted effect of over 65% in size
How it was run: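 Relative luminescence units recorded 20 min after the detection reagent stopped a 1 h, 37C CYP2C19 reaction on proluciferin substrate, which was started by NADPH regeneration following 10 min room-temperature compound preincubation; ketoconazole positive control.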

[13] = molecular target: Cytochrome P450 2C9 (Homo sapiens) (UniProt P11712); assay: Cytochrome P450 Family 2 Subfamily C Member 9 (CYP2C9) small molecule antagonists: luciferase reporter qHTS assay (AID 1671198); note: series mostly up to about 120 µM; nearly all actives have a fitted effect of over 50% in size
How it was run: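 Enzyme-substrate mix preincubated with compound 10 min at room temperature; reaction started with NADPH regeneration solution, 1 h 37C. Luminescent luciferin product read after 20 min detection reagent.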

[14] = molecular target: Voltage-gated inwardly rectifying potassium channel KCNH2 (Homo sapiens) (UniProt Q12809); assay: Human Ether-a-go-go-Related Gene (hERG) channel small molecule antagonists: fluorescence cell-based qHTS assay (AID 1671200);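 note: hERG-expressing U2OS cells given a thallium stimulus after FluxOR II dye loading; series mostly up to about 77 µM; nearly all actives have a fitted effect of over 50% in size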
How it was run: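 Cell line hERG-U2OS; dye FluxOR II, 1 h RT dark; Tl+ stimulus; ex 480/em 540 nm, read each second for 2 min.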

[15] = molecular target: Cytochrome P450 3A4 (Homo sapiens) (UniProt P08684); assay: Cytochrome P450 Family 3 Subfamily A Member 4 (CYP3A4) small molecule antagonists: luciferase reporter qHTS assay (AID 1671201)
How it was run: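 Room-temperature assay throughout: 10 min compound–enzyme/substrate preincubation, 1 h reaction after NADPH regeneration solution, 20 min detection. Luciferin formed from proluciferin substrate is quantified by luminescence.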

[16] = molecular target: Cytochrome P450 1A2 (Homo sapiens) (UniProt P05177); assay: Cytochrome P450 Family 1 Subfamily A Member 2 (CYP1A2) small molecule antagonists: luciferase reporter qHTS assay (AID 1671199)
How it was run: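 Quantitative high-throughput format using the P450-Glo CYP1A2 system. Reaction initiated by NADPH regeneration solution, 1 h at room temperature, then stopped with detection reagent; luminescence measured 20 min later.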
% is set by controls: 0 for no effect and ±100 for the full control effect.

Sequence of Cytochrome P450 3A4 (Homo sapiens) (P08684 whole entry, looked up): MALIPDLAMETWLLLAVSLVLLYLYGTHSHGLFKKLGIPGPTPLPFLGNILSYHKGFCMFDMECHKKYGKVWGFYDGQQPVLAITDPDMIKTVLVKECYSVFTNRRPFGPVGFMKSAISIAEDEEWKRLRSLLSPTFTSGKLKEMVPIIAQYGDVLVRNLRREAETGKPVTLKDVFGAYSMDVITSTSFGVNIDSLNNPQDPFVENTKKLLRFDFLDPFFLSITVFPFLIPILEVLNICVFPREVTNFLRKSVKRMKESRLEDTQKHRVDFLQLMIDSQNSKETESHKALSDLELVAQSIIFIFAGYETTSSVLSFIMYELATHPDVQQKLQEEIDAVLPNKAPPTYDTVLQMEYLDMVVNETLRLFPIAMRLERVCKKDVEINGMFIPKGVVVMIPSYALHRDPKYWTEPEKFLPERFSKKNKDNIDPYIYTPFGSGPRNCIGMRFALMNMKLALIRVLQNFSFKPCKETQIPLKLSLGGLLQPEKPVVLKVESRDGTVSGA
Sequence of Nuclear receptor subfamily 1 group I member 2 (Homo sapiens) (O75469 whole entry, looked up): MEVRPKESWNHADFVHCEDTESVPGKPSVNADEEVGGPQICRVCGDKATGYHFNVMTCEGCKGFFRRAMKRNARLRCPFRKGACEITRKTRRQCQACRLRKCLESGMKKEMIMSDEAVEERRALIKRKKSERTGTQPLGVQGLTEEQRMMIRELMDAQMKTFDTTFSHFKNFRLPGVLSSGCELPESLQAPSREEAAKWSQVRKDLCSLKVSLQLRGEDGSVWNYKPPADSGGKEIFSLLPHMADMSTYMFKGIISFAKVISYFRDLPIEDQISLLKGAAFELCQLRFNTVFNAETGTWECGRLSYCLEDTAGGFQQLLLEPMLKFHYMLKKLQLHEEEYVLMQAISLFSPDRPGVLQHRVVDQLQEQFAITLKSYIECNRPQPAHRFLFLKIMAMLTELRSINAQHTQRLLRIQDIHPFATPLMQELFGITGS
Sequence of Cytochrome P450 2C9 (Homo sapiens) (P11712 whole entry, looked up): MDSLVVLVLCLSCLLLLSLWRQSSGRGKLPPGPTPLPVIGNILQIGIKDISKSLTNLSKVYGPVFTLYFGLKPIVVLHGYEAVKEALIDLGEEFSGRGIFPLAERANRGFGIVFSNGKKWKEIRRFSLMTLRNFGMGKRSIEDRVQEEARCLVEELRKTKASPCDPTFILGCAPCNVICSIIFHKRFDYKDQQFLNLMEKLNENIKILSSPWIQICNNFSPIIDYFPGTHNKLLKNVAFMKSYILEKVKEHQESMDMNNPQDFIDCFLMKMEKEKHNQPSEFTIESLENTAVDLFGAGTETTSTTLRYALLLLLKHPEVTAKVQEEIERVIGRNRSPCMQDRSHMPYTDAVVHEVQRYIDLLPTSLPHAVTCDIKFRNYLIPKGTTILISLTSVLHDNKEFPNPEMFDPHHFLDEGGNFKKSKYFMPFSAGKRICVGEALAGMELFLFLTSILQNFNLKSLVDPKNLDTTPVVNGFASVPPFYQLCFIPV
Sequence of Cytochrome P450 2C19 (Homo sapiens) (P33261 whole entry, looked up): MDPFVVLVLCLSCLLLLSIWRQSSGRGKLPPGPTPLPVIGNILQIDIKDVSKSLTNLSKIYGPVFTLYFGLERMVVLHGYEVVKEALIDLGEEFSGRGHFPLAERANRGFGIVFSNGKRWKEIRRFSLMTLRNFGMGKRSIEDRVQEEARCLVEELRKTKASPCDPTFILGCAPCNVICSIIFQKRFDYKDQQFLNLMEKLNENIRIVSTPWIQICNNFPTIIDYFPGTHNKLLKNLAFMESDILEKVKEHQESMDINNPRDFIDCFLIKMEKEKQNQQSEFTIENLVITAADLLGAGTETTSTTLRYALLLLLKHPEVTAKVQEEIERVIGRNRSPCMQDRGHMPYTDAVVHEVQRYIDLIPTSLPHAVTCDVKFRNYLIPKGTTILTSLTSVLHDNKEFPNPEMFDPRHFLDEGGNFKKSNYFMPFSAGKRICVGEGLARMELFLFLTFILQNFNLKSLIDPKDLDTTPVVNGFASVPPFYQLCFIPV
Sequence of Nuclear receptor subfamily 1 group I member 2 (Rattus norvegicus) (Q9R1A7 whole entry, looked up): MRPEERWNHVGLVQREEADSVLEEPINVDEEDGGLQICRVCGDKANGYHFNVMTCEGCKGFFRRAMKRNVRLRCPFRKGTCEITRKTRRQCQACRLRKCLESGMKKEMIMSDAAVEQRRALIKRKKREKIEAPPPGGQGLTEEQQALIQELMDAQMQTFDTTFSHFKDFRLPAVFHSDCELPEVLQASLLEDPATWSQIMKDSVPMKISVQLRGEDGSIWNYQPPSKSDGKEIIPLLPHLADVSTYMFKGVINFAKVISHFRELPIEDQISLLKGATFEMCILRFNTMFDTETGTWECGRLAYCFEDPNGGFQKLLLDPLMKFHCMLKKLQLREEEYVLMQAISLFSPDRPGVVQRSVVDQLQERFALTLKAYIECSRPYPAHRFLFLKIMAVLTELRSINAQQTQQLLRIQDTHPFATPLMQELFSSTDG
Sequence of Voltage-gated inwardly rectifying potassium channel KCNH2 (Homo sapiens) (Q12809 whole entry, looked up): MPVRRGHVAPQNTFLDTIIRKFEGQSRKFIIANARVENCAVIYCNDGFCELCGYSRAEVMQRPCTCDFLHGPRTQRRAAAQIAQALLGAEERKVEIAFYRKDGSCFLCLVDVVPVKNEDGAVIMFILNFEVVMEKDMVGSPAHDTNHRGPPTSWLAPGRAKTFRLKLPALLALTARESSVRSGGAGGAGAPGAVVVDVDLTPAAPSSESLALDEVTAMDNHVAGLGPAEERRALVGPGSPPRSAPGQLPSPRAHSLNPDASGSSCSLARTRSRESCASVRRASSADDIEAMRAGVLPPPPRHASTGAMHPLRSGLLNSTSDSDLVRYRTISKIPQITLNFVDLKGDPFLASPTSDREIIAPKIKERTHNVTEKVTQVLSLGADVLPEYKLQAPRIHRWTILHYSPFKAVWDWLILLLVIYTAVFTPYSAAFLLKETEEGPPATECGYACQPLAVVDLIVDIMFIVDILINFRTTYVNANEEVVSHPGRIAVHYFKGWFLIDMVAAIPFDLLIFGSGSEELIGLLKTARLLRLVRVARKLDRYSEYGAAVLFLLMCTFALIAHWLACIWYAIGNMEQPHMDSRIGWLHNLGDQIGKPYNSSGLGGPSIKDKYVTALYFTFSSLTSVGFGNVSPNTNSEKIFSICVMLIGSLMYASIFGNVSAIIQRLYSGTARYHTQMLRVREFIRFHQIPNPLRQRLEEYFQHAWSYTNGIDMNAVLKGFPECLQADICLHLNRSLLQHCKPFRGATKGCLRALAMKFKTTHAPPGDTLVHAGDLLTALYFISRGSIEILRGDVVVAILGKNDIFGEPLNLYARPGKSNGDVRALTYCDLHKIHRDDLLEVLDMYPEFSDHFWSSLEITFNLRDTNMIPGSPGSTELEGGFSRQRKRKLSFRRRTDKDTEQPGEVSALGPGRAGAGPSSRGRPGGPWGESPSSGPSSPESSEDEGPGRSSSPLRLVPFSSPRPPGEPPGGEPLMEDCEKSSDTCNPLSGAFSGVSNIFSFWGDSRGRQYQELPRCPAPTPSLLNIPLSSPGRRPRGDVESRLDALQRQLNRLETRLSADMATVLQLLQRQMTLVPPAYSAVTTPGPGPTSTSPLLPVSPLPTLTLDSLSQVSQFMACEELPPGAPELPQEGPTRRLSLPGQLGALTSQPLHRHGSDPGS
Sequence of Cytochrome P450 2D6 (Homo sapiens) (P10635 whole entry, looked up): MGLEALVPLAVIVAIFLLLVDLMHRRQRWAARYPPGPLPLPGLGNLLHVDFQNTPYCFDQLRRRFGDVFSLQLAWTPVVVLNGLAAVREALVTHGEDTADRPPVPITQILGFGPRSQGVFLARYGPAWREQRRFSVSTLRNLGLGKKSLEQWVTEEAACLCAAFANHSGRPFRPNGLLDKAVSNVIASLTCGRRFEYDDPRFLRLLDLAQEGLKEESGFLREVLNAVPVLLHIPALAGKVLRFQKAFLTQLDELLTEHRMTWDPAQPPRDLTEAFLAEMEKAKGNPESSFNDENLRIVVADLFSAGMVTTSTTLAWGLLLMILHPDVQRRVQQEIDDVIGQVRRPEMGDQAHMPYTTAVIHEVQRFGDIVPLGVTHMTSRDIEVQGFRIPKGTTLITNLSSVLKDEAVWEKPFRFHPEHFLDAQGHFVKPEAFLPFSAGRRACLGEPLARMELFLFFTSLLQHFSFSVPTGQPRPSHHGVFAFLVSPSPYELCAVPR
Sequence of Cytochrome P450 1A2 (Homo sapiens) (P05177 whole entry, looked up): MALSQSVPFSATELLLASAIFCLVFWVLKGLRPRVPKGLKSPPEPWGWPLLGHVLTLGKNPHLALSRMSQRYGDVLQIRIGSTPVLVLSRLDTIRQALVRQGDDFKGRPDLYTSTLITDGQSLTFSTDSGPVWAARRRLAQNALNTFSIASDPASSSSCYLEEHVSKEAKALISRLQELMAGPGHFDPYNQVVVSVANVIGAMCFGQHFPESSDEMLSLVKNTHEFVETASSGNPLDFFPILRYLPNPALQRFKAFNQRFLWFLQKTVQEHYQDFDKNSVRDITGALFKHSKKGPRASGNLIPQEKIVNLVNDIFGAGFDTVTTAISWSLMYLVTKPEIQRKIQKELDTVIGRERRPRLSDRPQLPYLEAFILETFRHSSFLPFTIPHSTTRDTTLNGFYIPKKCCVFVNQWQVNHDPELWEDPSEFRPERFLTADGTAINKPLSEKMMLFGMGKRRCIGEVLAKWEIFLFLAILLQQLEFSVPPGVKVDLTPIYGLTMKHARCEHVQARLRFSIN
Sequence of Thyrotropin-releasing hormone receptor (Homo sapiens) (P34981 whole entry, looked up): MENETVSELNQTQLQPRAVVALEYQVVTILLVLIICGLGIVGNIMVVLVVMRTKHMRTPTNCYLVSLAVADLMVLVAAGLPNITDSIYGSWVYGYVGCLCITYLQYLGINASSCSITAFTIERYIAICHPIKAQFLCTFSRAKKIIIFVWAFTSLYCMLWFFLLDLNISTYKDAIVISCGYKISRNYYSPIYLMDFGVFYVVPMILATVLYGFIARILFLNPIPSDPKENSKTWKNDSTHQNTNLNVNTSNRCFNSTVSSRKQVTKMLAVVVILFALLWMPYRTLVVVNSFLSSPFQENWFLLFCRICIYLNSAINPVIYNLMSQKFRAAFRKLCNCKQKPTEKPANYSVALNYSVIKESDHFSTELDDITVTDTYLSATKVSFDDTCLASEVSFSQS

Cc1cc2c(cc1S(N)(=O)=O)S(=O)(=O)CCC2
inactive: outcome [1] | Potency [2] | Potency [3] | Potency [4] | outcome [5] | Potency [6] | Potency [7] | max activation [8] -2.16% | Potency [9] | Potency [10] | Potency [11] | Potency [12] | Potency [13] | Potency [14] | Potency [15]

CC(C(=O)O)c1ccc(CC2CCCC2=O)cc1 (stereo not drawn)
inactive: outcome [1] | Potency [2] | Potency [3] | Potency [4] | outcome [5] | Potency [6] | Potency [7] | Potency [11] | Potency [12] | Potency [13] | Potency [16] | Potency [14]

N=C(N)c1ccc2cc(OC(=O)c3ccc(N=C(N)N)cc3)ccc2c1
inactive: outcome [1] | Potency [2] | Potency [3] | Potency [4] | outcome [5] | Potency [6] | Potency [7] | max activation [8] -2.79% | Potency [9] | Potency [10] | Potency [11] | Potency [12] | Potency [13] | Potency [16] | Potency [14] | Potency [15]

NS(=O)(=O)c1cc(C(=O)O)cc(N2CCCC2)c1Oc1ccccc1
inactive: outcome [1] | Potency [2] | Potency [3] | Potency [4] | outcome [5] | Potency [6] | Potency [7] | max activation [8] 1.61% | Potency [9] | Potency [10] | Potency [11] | Potency [12] | Potency [13] | Potency [16] | Potency [15]

NC(CSCC(=O)O)C(=O)O (stereo not drawn)
inactive: outcome [1] | Potency [2] | Potency [3] | Potency [4] | outcome [5] | Potency [6] | Potency [7] | max activation [8] -3.73% | Potency [9] | Potency [10] | Potency [12] | Potency [13] | Potency [14] | Potency [15]

Cc1cc(O)cc2c1O[C@](C)(CCC[C@H](C)CCC[C@H](C)CCCC(C)C)CC2
inactive: outcome [1] | Potency [2] | Potency [3] | Potency [4] | outcome [5] | Potency [6] | Potency [7] | max activation [8] -2.13% | Potency [9] | Potency [10] | Potency [12] | Potency [14] | Potency [15]

CN1CCN(c2cc3c(cc2F)c(=O)c(C(=O)O)cn3-c2ccc(F)cc2)CC1
inactive: outcome [1] | Potency [2] | Potency [3] | Potency [4] | outcome [5] | Potency [6] | Potency [7] | max activation [8] -3.97% | Potency [9] | Potency [10] | Potency [11] | Potency [12] | Potency [13] | Potency [14]

Nc1ccc(S(=O)(=O)Nc2ccnn2-c2ccccc2)cc1
inactive: activation [1] -0.182% [at 11.8 µM] | activity change, negative = cytotoxicity [2] -0.0622% [at 19 µM] | caspase activation [3] 0.58% [at 19 µM] | Potency [4] | caspase-3/7 activation [5] 1.89% [at 19 µM] | activity change, negative = cytotoxicity [6] -0.388% [at 19 µM] | activation [7] -6.08% [at 19 µM] | max activation [8] 8.45% | Potency [9] | Potency [10] | activity change, negative = inhibition [11] 0.38% [at 23.6 µM] | Potency [12] | Potency [16] | activity change, negative = inhibition [14] 4.06% [at 15.8 µM]
